Source: PubChem
Sampled rows, rich in hits. Any-hit rate of the full collection: about 6.9%.
Beta cell apopt – beta cell apoptosis inhibition. INS-1E cytokine-induced death, ATP luminescence, 48 h; percent of positive-control rescue, neutral wells zero. 0.8% of 300,000 active. protection from apoptosis, % (concentration not given with the values);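 active = Every replicate reaches about 75%, or at least half do and their mean reaches it too, limit read from the data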;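 note: 0% = cytokine-treated negative control wells and 100% = positive control rescue; higher means more ATP so stronger rescue from cytokine killing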
GRIN3A LBD mod – modulators (binders) of human NR3A ligand-binding domain; NR3A LBD differential scanning fluorimetry, Tm shift; 0% = protein alone, 100% = glycine-bound protein; Tm shift relative to glycine control, % at 25 µM; 2.5% of 340,000 active; AID 1259313;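 active = melting temperature shift of at least 10% of the positive control shift, at one fixed dose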
Mdm2-MdmX inh – human Mdm2/MdmX binding inhibition. AID 485346. SaOS-2 split-luciferase Mdm2/MdmX complementation, luminescence. O15151+Q00987. 3% of 330,000 active. inhibition, % at 8 µM;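 active = inhibition of at least 50% at 8 µM in the primary screen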
Target sequence (O15151 whole entry, looked up): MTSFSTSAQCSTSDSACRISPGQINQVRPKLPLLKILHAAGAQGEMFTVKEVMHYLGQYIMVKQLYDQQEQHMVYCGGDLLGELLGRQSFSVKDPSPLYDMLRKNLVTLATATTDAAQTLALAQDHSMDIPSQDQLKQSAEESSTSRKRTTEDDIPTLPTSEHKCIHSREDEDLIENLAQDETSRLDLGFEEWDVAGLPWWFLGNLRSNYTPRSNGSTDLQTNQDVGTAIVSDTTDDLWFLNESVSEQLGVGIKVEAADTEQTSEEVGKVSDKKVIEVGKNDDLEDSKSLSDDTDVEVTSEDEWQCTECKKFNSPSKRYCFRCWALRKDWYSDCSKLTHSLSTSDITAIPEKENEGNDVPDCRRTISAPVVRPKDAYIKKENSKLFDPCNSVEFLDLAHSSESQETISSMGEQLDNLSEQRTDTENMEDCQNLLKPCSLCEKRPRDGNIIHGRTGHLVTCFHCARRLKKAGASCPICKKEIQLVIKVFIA
Target sequence (Q00987 whole entry, looked up): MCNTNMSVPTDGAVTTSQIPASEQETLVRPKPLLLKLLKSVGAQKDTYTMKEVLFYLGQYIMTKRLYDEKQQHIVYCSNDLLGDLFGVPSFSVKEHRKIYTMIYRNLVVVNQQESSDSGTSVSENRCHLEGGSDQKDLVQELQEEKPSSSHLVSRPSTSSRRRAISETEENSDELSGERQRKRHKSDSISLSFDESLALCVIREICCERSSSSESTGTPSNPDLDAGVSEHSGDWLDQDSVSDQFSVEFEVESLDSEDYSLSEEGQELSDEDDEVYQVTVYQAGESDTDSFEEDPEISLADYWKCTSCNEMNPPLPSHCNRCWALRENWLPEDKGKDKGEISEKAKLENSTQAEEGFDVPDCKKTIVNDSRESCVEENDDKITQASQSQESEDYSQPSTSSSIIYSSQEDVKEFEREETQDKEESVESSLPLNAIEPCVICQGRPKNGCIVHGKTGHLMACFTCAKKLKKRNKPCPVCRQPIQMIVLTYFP
SKKanGAS inh – inhibitors of SKKanGAS S. pyogenes growth in kanamycin (SK-promoter or general growth effect). AID 1662. inhibition, % at 7.5 µM. BacTiter-Glo, 6 h. 1.3% of 300,000 active;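 active = mean replicate score, as percent of positive control median, at least 50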;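 note: strain carries kanamycin resistance gene driven by streptokinase promoter and grows in 40 µg/ml kanamycin; loss of luminescence reflects streptokinase promoter inhibition or plain growth inhibition; 0% = median of DMSO wells and 100% = positive control at its reference dose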
CSC inhib – blocks cancer stem cells. cancer stem cell-like cells viability, luminescence. 1.1% of 300,000 active. inhibition, % at 7.5 µM; in the data active = inhibition above about 75%; tested in HMLE shEcad cells
MPTP inh – blocks calcium-induced mitochondrial swelling. isolated mouse mitochondria, Ca2+ swelling absorbance, 30 min. 1.4% of 360,000 active. inhibition, % at 10 µM. AID 602449;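 active = inhibition of 50% or more, scaled per plate between neutral and stimulator controls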;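 note: 0% = DMSO wells given calcium and 100% = 1 mM EGTA wells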
Active calls of the source: *; x = not tested or not shown.

SMILES	Beta cell apopt	GRIN3A LBD mod	Mdm2-MdmX inh	SKKanGAS inh	CSC inhib	MPTP inh
O=C(NCc1ccc2c(c1)OCO2)C1CC(=O)N(CCc2ccc(Cl)cc2)C1 (stereo not drawn)	-3.6	11.7*	2.6	-14.2	-11.0	-0.1
Cc1ccc(OCC(=O)Nc2ccc(NC(=O)c3ccco3)cc2)c(C)c1	-1.6	29.3*	17.5	-2.4	5.7	-0.2
NS(=O)(=O)c1cccc(NC(=O)COc2ncnc3c2cnn3-c2ccccc2)c1	0.8	-2.0	24.2	-14.3	-10.9	-1.8
CC1CCN(c2ccc(/C=C(\C#N)c3nn(-c4ccccc4)c(N)c3C#N)cc2[N+](=O)[O-])CC1	17.9	10.2*	11.2	26.0	11.9	2.7
CCO[C@H]1OC(C(=O)O)=C[C@@H](c2cn(C(C)=O)c3ccccc23)[C@@H]1CCCO	-2.7	12.9*	-28.0	2.7	-10.2	-1.9
C=CCCC1CN(CCCC)S(=O)(=O)c2c(F)cccc2O1 (stereo not drawn)	x	18.1*	x	x	x	-0.7
O=C(CN1C(=O)NC2(CCCC2)C1=O)Nc1nc2ccccc2[nH]1	-2.7	-0.6	33.6	-0.3	-4.7	-1.0
CC1(C)C(=O)Nc2ccccc2N1C(=O)COC(=O)c1cccnc1	3.5	-0.4	-8.1	x	x	0.4
O=C(c1cccc(S(=O)(=O)N2CCc3ccccc32)c1)N1CCc2ccccc2C1	3.7	-1.0	34.3	x	x	1.5
COc1cccc(Oc2cn[nH]c2-c2ccc(O)cc2O)c1	2.6	28.3*	17.8	-18.4	14.9	1.5
COCCN1C(=O)COc2ccccc2C1C(=O)NCc1ccccc1 (stereo not drawn)	x	x	x	x	x	-1.0
COc1ccc(S(=O)(=O)NNC(=O)c2cc3cc4ccccc4nc3s2)cc1	3.2	28.9*	0.6	-8.9	-14.0	1.3
Cc1ccc(S(=O)(=O)N(C)c2ccc(OC(=O)c3cc(=O)[nH]c4ccccc34)cc2)cc1	x	-1.0	20.3	x	x	-0.6
Cc1ccccc1C(=O)Oc1ccc(Sc2ccc(O)cc2)cc1	6.8	x	24.0	95.8*	24.7	x
CNC(=S)N(CCc1ccc(OC)c(OC)c1)C1CC(=O)N(c2ccccc2)C1=O (stereo not drawn)	-3.3	-2.4	13.4	0.8	5.8	3.5
COc1cc(C(C)=O)ccc1Oc1ncccn1	-4.7	-1.2	17.6	6.0	0.3	0.9
COc1ccc(/C=C2/SC(=S)N(CCC(=O)O)C2=O)cc1	-0.1	-0.1	24.8	-9.4	8.8	0.6
COc1cc(Cl)ccc1OC1(C)CCN(Cc2cccc(OC)c2OC)C1 (stereo not drawn)	x	x	x	x	x	1.0
O=C(CSc1nc2c(sc3ccccc32)c(=O)n1CCCN1CCCC1)NCC1CCCO1 (stereo not drawn)	3.5	2.5	5.5	3.8	-3.4	-1.0
CCOP(=O)(OCC)/C(C#N)=C/c1ccc(-c2ccc(F)cc2F)o1	-1.5	13.3*	24.0	2.9	16.3	1.0
O=C(CSc1nc(N2CCOCC2)nc(N2CCOCC2)n1)Nc1cccc(C(F)(F)F)c1	x	-2.6	19.7	53.7*	-5.2	2.0
COc1cc2c(cc1OC)C(c1ccccc1)NC(C)(C)C2 (stereo not drawn)	0.3	6.8	1.0	-2.2	-4.3	0.9
O=C1N=c2ccccc2=C1c1sc(=S)n(CC2CCCO2)c1O (stereo not drawn)	-20.9	15.2*	8.5	-12.5	x	0.5
Cc1ccc(N=CC=C2OC(C)(C)C(C)(C)O2)c(C)c1	-3.1	15.0*	3.5	-7.6	24.7	0.0
COc1cc(C(=O)OCC(=O)N2CC(C)OC(C)C2)cc(OC)c1OC (stereo not drawn)	2.2	0.8	-2.1	7.4	8.3	5.8
SMILES	Beta cell apopt	GRIN3A LBD mod	Mdm2-MdmX inh	SKKanGAS inh	CSC inhib	MPTP inh
N#Cc1ccc(-c2nc3ccc(Br)cc3c(=O)n2O)cc1	8.2	0.0	17.9	4.9	20.7	0.9
CSc1nnc(-c2ccc(Cl)cc2Cl)o1	-3.3	-1.6	-4.0	-4.3	-7.0	1.0
O=C(/C=C/c1ccc(Cl)c([N+](=O)[O-])c1)Nc1ccc(NC(=O)c2ccco2)cc1	x	32.8*	x	-9.2	x	6.3
O=C(Nc1nnc(-c2ccc3c(c2)OCCO3)o1)c1ccc(Cc2ccccc2)cc1	x	0.1	40.9	101.7*	x	0.6
CCN(CC)CCCNC(=O)c1cc2c(Cl)nc3ccccc3c2s1	14.2	-0.8	-8.7	-5.0	77.4*	-3.3
C=CCn1c(CCNC(=O)c2cccs2)nnc1SCC(=O)c1ccc(Cl)cc1	x	-12.7	4.0	-5.5	x	-0.6
Cc1ccc(C(=O)NC(=S)NNC(=O)c2ccccc2O)cc1	23.5	-4.6	36.7	102.1*	59.5	4.9
CCC(C)c1ccccc1NS(=O)(=O)c1cnn(CC)c1 (stereo not drawn)	x	-29.0	17.2	53.2*	-12.1	-0.2
CCOC(=O)N1CCN(C(=O)c2oc3ccc(S(=O)(=O)N(CC)CC)cc3c2C)CC1	-5.2	-1.4	10.8	-0.6	-14.0	1.6
COc1cc(OC)cc(-c2cc(N)n(S(=O)(=O)Cc3ccccc3)n2)c1	1.3	-11.2	-0.6	-2.9	-8.0	0.0
CCCCOc1ccc(C(=O)Nc2ccc3c(c2)OCO3)cc1	0.7	-15.0	-42.1	1.7	92.6*	1.2
CN(C)NC(=O)C12CCC(C)(C(=O)O1)C2(C)C (stereo not drawn)	-2.5	-0.9	2.8	-1.1	-5.3	-1.7
CCOc1ccc(CCNC(=O)Nc2cccc(OC)c2)cc1OCC	-2.9	1.2	23.4	6.5	2.0	-1.5
CC1(C)OC(C(O)(c2ccccc2)c2ccccc2)[C@@H](C(O)(c2ccccc2)c2ccccc2)O1 (stereo partly drawn)	32.1	-0.5	x	51.4*	108.0*	-0.3
Nc1c(Cl)ncnc1N/N=C/c1ccnc2ccccc12	4.0	12.6*	17.0	-6.7	-37.1	-0.5
CCOC(=O)c1c(C)oc2c1c(C(c1ccccc1)N1CCOCC1)c(O)c1ccccc12 (stereo not drawn)	-1.4	1.0	-20.0	66.7*	56.8	4.0
O=C(N/N=C/C(Cl)=C\c1ccccc1)c1cccs1	4.7	13.2*	-140.4	-7.1	17.1	5.1
CCCCNC(=O)CC1Nc2ccccc2NC1=O (stereo not drawn)	-5.8	20.1*	-11.5	9.8	-11.7	-1.3
COc1ccc(C(=O)C(=NNc2ccccc2)c2ccc(OC)cc2)cc1	x	12.6*	x	x	x	2.4
CC(C)(C)c1cc(C(=O)N/N=C/c2ccncc2)n[nH]1	0.3	467.9*	6.3	4.7	0.2	-0.6
O=c1[nH]c2ccc(Br)cc2o1	x	11.2*	x	x	x	-1.1
CCn1nccc1NC(=O)c1csc([C@H]2C[C@H](O)[C@@H](CO)O2)n1	x	x	x	x	x	0.8
O=C(c1ccc(CS(=O)(=O)Cc2ccccc2)cc1)N1CCCCC1	2.5	-0.3	26.9	-0.9	-7.2	-2.2
O=C(CC1C[C@H](C(=O)N2CCOCC2)[C@@]2(CCC3CCCC3)c3[nH]c4ccccc4c3CCN2C1=O)NCCCn1ccnc1 (stereo partly drawn)	-35.2	-0.3	7.0	x	x	-0.1
O=C(Nc1ccc(OCc2ccccc2)cc1)c1ccccc1	3.1	-6.8	-3.0	-0.9	9.6	3.8
